# Source: the supplement of paper PMC4466140
# Tests used:
# Test in all cases: SPOT peptide array binding signal intensity (averaged, normalized) (arbitrary units (background-subtracted, floor 0; scale differs between SH3 domains)); higher = stronger binding of the SH3 domain to the peptide
# AgAbp1 = target: AgAbp1
# Method: (§1)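 GST-tagged SH3 domains from S. cerevisiae (Sc), A. gossypii (Ag), C. albicans (Ca) and S. pombe (Sp) were incubated at 10 ug/ml overnight at 4 C on cellulose SPOT membranes carrying 292 synthetic 15-mer peptides mined from the S. cerevisiae proteome (cysteines replaced by serines). Binding was detected with anti-GST antibody, HRP secondary and chemiluminescence, quantified with Genespotter, and reported as normalized spot intensities averaged over biological replicates.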
# AgBbc1 = target: AgBbc1
# Method: as §1
# AgBem1-D1 = target: AgBem1-D1
# Method: as §1
# AgBzz1-D1 = target: AgBzz1-D1
# Method: as §1
# AgBzz1-D2 = target: AgBzz1-D2
# Method: as §1
# AgCyk3 = target: AgCyk3
# Method: as §1
# AgFus1 = target: AgFus1
# Method: as §1
# AgHof1 = target: AgHof1
# Method: as §1
# AgHse1 = target: AgHse1
# Method: as §1
# AgLsb1 = target: AgLsb1
# Method: as §1
# AgLsb4 = target: AgLsb4
# Method: as §1
# AgMyo5 = target: AgMyo5
# Method: as §1
# AgNbp2 = target: AgNbp2
# Method: as §1
# AgRvs167 = target: AgRvs167
# Method: as §1
# AgSho1 = target: AgSho1
# Method: as §1
# AgSla1-D1-D2 = target: AgSla1-D1-D2
# Method: as §1
# AgSla1-D3 = target: AgSla1-D3
# Method: as §1
# CaAbp1-D1 = target: CaAbp1-D1
# Method: as §1
# CaAbp1-D2 = target: CaAbp1-D2
# Method: as §1
# CaBbc1 = target: CaBbc1
# Method: as §1
# CaBem1-D1 = target: CaBem1-D1
# Method: as §1
# CaBzz1-D1 = target: CaBzz1-D1
# Method: as §1
# CaBzz1-D2 = target: CaBzz1-D2
# Method: as §1
# CaCyk3 = target: CaCyk3
# Method: as §1
# CaFus1 = target: CaFus1
# Method: as §1
# CaHof1 = target: CaHof1
# Method: as §1
# CaHse1 = target: CaHse1
# Method: as §1
# CaLsb1 = target: CaLsb1
# Method: as §1
# CaLsb4 = target: CaLsb4
# Method: as §1
# CaMyo5 = target: CaMyo5
# Method: as §1
# CaNbp2 = target: CaNbp2
# Method: as §1
# CaRvs167 = target: CaRvs167
# Method: as §1
# CaRvs167-3 = target: CaRvs167-3
# Method: as §1
# CaSho1 = target: CaSho1
# Method: as §1
# CaSla1-D1-D2 = target: CaSla1-D1-D2
# Method: as §1
# CaSla1-D3 = target: CaSla1-D3
# Method: as §1
# ScAbp1 = target: ScAbp1
# Method: as §1
# ScBbc1 = target: ScBbc1
# Method: as §1
# ScBem1-D1 = target: ScBem1-D1
# Method: as §1
# ScBzz1-D1 = target: ScBzz1-D1
# Method: as §1
# ScBzz1-D2 = target: ScBzz1-D2
# Method: as §1
# ScCyk3 = target: ScCyk3
# Method: as §1
# ScFus1 = target: ScFus1
# Method: as §1
# ScHof1 = target: ScHof1
# Method: as §1
# ScHse1 = target: ScHse1
# Method: as §1
# ScLsb1 = target: ScLsb1
# Method: as §1
# ScLsb2 = target: ScLsb2
# Method: as §1
# ScLsb3 = target: ScLsb3
# Method: as §1
# ScLsb4 = target: ScLsb4
# Method: as §1
# ScMyo3 = target: ScMyo3
# Method: as §1
# ScMyo5 = target: ScMyo5
# Method: as §1
# ScNbp2 = target: ScNbp2
# Method: as §1
# ScPex13 = target: ScPex13
# Method: as §1
# ScRvs167 = target: ScRvs167
# Method: as §1
# ScSho1 = target: ScSho1
# Method: as §1
# ScSla1-D1-D2 = target: ScSla1-D1-D2
# Method: as §1
# ScSla1-D3 = target: ScSla1-D3
# Method: as §1
# SpAbp1-D1 = target: SpAbp1-D1
# Method: as §1
# SpBbc1 = target: SpBbc1
# Method: as §1
# SpBzz1-D1 = target: SpBzz1-D1
# Method: as §1
# SpBzz1-D2 = target: SpBzz1-D2
# Method: as §1
# SpCyk3 = target: SpCyk3
# Method: as §1
# SpHof1 = target: SpHof1
# Method: as §1
# SpHof1-2 = target: SpHof1-2
# Method: as §1
# SpHof1-3 = target: SpHof1-3
# Method: as §1
# SpHse1 = target: SpHse1
# Method: as §1
# SpLsb1 = target: SpLsb1
# Method: as §1
# SpLsb4 = target: SpLsb4
# Method: as §1
# SpMyo1 = target: SpMyo1
# Method: as §1
# SpNbp2 = target: SpNbp2
# Method: as §1
# SpPex13 = target: SpPex13
# Method: as §1
# SpRvs167 = target: SpRvs167
# Method: as §1
# SpSla1-D1-D2 = target: SpSla1-D1-D2
# Method: as §1
# SpSla1-D3 = target: SpSla1-D3
# Method: as §1
binder,measurement,setting,value
KTKQQKPAIPQKKSF,SPOT peptide array binding signal intensity,AgAbp1,2190
same,SPOT peptide array binding signal intensity,AgBbc1,16.5
same,SPOT peptide array binding signal intensity,AgBem1-D1,7
same,SPOT peptide array binding signal intensity,AgBzz1-D1,73
same,SPOT peptide array binding signal intensity,AgBzz1-D2,21
same,SPOT peptide array binding signal intensity,AgCyk3,≤ 0
same,SPOT peptide array binding signal intensity,AgFus1,≤ 0
same,SPOT peptide array binding signal intensity,AgHof1,35.5
same,SPOT peptide array binding signal intensity,AgHse1,≤ 0
same,SPOT peptide array binding signal intensity,AgLsb1,≤ 0
same,SPOT peptide array binding signal intensity,AgLsb4,1.5
same,SPOT peptide array binding signal intensity,AgMyo5,4
same,SPOT peptide array binding signal intensity,AgNbp2,14
same,SPOT peptide array binding signal intensity,AgRvs167,0.333
same,SPOT peptide array binding signal intensity,AgSho1,≤ 0
same,SPOT peptide array binding signal intensity,AgSla1-D1-D2,17
same,SPOT peptide array binding signal intensity,AgSla1-D3,19.5
same,SPOT peptide array binding signal intensity,CaAbp1-D1,4040
same,SPOT peptide array binding signal intensity,CaAbp1-D2,6440
same,SPOT peptide array binding signal intensity,CaBbc1,149
same,SPOT peptide array binding signal intensity,CaBem1-D1,3
same,SPOT peptide array binding signal intensity,CaBzz1-D1,742
same,SPOT peptide array binding signal intensity,CaBzz1-D2,584
same,SPOT peptide array binding signal intensity,CaCyk3,2
same,SPOT peptide array binding signal intensity,CaFus1,≤ 0
same,SPOT peptide array binding signal intensity,CaHof1,2
same,SPOT peptide array binding signal intensity,CaHse1,1.75
same,SPOT peptide array binding signal intensity,CaLsb1,≤ 0
same,SPOT peptide array binding signal intensity,CaLsb4,≤ 0
same,SPOT peptide array binding signal intensity,CaMyo5,1.5
same,SPOT peptide array binding signal intensity,CaNbp2,≤ 0
same,SPOT peptide array binding signal intensity,CaRvs167,2.33
same,SPOT peptide array binding signal intensity,CaRvs167-3,1.5
same,SPOT peptide array binding signal intensity,CaSho1,≤ 0
same,SPOT peptide array binding signal intensity,CaSla1-D1-D2,1260
same,SPOT peptide array binding signal intensity,CaSla1-D3,≤ 0
same,SPOT peptide array binding signal intensity,ScAbp1,1480
same,SPOT peptide array binding signal intensity,ScBbc1,3
same,SPOT peptide array binding signal intensity,ScBem1-D1,15
same,SPOT peptide array binding signal intensity,ScBzz1-D1,37
same,SPOT peptide array binding signal intensity,ScBzz1-D2,19.5
same,SPOT peptide array binding signal intensity,ScCyk3,≤ 0
same,SPOT peptide array binding signal intensity,ScFus1,≤ 0
same,SPOT peptide array binding signal intensity,ScHof1,7.75
same,SPOT peptide array binding signal intensity,ScHse1,54.5
same,SPOT peptide array binding signal intensity,ScLsb1,4
same,SPOT peptide array binding signal intensity,ScLsb2,≤ 0
same,SPOT peptide array binding signal intensity,ScLsb3,328
same,SPOT peptide array binding signal intensity,ScLsb4,≤ 0
same,SPOT peptide array binding signal intensity,ScMyo3,19
same,SPOT peptide array binding signal intensity,ScMyo5,4.75
same,SPOT peptide array binding signal intensity,ScNbp2,≤ 0
same,SPOT peptide array binding signal intensity,ScPex13,0.75
same,SPOT peptide array binding signal intensity,ScRvs167,4.67
same,SPOT peptide array binding signal intensity,ScSho1,3
same,SPOT peptide array binding signal intensity,ScSla1-D1-D2,213
same,SPOT peptide array binding signal intensity,ScSla1-D3,7.25
same,SPOT peptide array binding signal intensity,SpAbp1-D1,1420
same,SPOT peptide array binding signal intensity,SpBbc1,2.5
same,SPOT peptide array binding signal intensity,SpBzz1-D1,256
RRRDFGAPANKRPRR,SPOT peptide array binding signal intensity,AgAbp1,45
same,SPOT peptide array binding signal intensity,AgBbc1,223
same,SPOT peptide array binding signal intensity,AgBem1-D1,179
same,SPOT peptide array binding signal intensity,AgBzz1-D1,60
same,SPOT peptide array binding signal intensity,AgBzz1-D2,18
same,SPOT peptide array binding signal intensity,AgCyk3,5
same,SPOT peptide array binding signal intensity,AgFus1,374
same,SPOT peptide array binding signal intensity,AgHof1,57.5
same,SPOT peptide array binding signal intensity,AgHse1,156
same,SPOT peptide array binding signal intensity,AgLsb1,0.75
same,SPOT peptide array binding signal intensity,AgLsb4,56.5
same,SPOT peptide array binding signal intensity,AgMyo5,0.5
same,SPOT peptide array binding signal intensity,AgNbp2,39
same,SPOT peptide array binding signal intensity,AgRvs167,6
same,SPOT peptide array binding signal intensity,AgSho1,10
same,SPOT peptide array binding signal intensity,AgSla1-D1-D2,27.5
same,SPOT peptide array binding signal intensity,AgSla1-D3,4.75
same,SPOT peptide array binding signal intensity,CaAbp1-D1,106
same,SPOT peptide array binding signal intensity,CaAbp1-D2,126
same,SPOT peptide array binding signal intensity,CaBbc1,546
same,SPOT peptide array binding signal intensity,CaBem1-D1,52.5
same,SPOT peptide array binding signal intensity,CaBzz1-D1,116
same,SPOT peptide array binding signal intensity,CaBzz1-D2,124
same,SPOT peptide array binding signal intensity,CaCyk3,17
same,SPOT peptide array binding signal intensity,CaFus1,241
same,SPOT peptide array binding signal intensity,CaHof1,0.5
same,SPOT peptide array binding signal intensity,CaHse1,2.25
same,SPOT peptide array binding signal intensity,CaLsb1,≤ 0
same,SPOT peptide array binding signal intensity,CaLsb4,67.5
same,SPOT peptide array binding signal intensity,CaMyo5,2.25
same,SPOT peptide array binding signal intensity,CaNbp2,138
same,SPOT peptide array binding signal intensity,CaRvs167,16
same,SPOT peptide array binding signal intensity,CaRvs167-3,4.5
same,SPOT peptide array binding signal intensity,CaSho1,116
same,SPOT peptide array binding signal intensity,CaSla1-D1-D2,66
same,SPOT peptide array binding signal intensity,CaSla1-D3,4.75
same,SPOT peptide array binding signal intensity,ScAbp1,79
same,SPOT peptide array binding signal intensity,ScBbc1,65
same,SPOT peptide array binding signal intensity,ScBem1-D1,94
same,SPOT peptide array binding signal intensity,ScBzz1-D1,32
same,SPOT peptide array binding signal intensity,ScBzz1-D2,29
same,SPOT peptide array binding signal intensity,ScCyk3,100
same,SPOT peptide array binding signal intensity,ScFus1,163
same,SPOT peptide array binding signal intensity,ScHof1,2
same,SPOT peptide array binding signal intensity,ScHse1,584
same,SPOT peptide array binding signal intensity,ScLsb1,4.5
same,SPOT peptide array binding signal intensity,ScLsb2,1.5
same,SPOT peptide array binding signal intensity,ScLsb3,810
same,SPOT peptide array binding signal intensity,ScLsb4,15.5
same,SPOT peptide array binding signal intensity,ScMyo3,9
same,SPOT peptide array binding signal intensity,ScMyo5,11
same,SPOT peptide array binding signal intensity,ScNbp2,76.5
same,SPOT peptide array binding signal intensity,ScPex13,8.25
same,SPOT peptide array binding signal intensity,ScRvs167,31.8
same,SPOT peptide array binding signal intensity,ScSho1,688
same,SPOT peptide array binding signal intensity,ScSla1-D1-D2,611
same,SPOT peptide array binding signal intensity,ScSla1-D3,25
same,SPOT peptide array binding signal intensity,SpAbp1-D1,30.5
same,SPOT peptide array binding signal intensity,SpBbc1,18
same,SPOT peptide array binding signal intensity,SpBzz1-D1,225
same,SPOT peptide array binding signal intensity,SpBzz1-D2,≤ 0
same,SPOT peptide array binding signal intensity,SpCyk3,4
same,SPOT peptide array binding signal intensity,SpHof1,367
same,SPOT peptide array binding signal intensity,SpHof1-2,21.5
same,SPOT peptide array binding signal intensity,SpHof1-3,342
same,SPOT peptide array binding signal intensity,SpHse1,108
same,SPOT peptide array binding signal intensity,SpLsb1,1.5
same,SPOT peptide array binding signal intensity,SpLsb4,406
same,SPOT peptide array binding signal intensity,SpMyo1,19
same,SPOT peptide array binding signal intensity,SpNbp2,42
same,SPOT peptide array binding signal intensity,SpPex13,15
same,SPOT peptide array binding signal intensity,SpRvs167,12.2
same,SPOT peptide array binding signal intensity,SpSla1-D1-D2,≤ 0
same,SPOT peptide array binding signal intensity,SpSla1-D3,8
